Assay results from PubChem BioAssay.
For some assays here: Potency and affinity values are given separately. Activity calls are given as the source filed them. Unless noted, no rule for the calls is given here.

How the values were obtained:
[1] = antimalarial activity against Dd2 strain (AID 2302;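 active = growth inhibition above 50% at the single 2 µM test dose, taken to imply half-maximal potency below 2 µM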;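 also: 0% = DMSO untreated growth and 100% = chloroquine plus artemisinin killed control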); conditions: P. falciparum Dd2 in RBCs, LDH growth readout, 72 h; at 2 µM; stronger effect = higher value
[2] = human hepatoma cell viability loss – ATP luminescence, cytotoxicity control for P. falciparum antimalarial project, primary screen (AID 2303;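 active = inhibition above 50%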;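 also: 0% = DMSO wells and 100% = digitonin-killed cells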); conditions: HepG2 viability, 24-48 h, at 10 µM, stronger effect = higher value
[3] = target: L-lactate dehydrogenase (Plasmodium falciparum (isolate CDC / Honduras)) (UniProt Q27743); assay: PfLDH activity inhibition – cell lysate, 3D7 strain, counter-screen for P. falciparum growth inhibition project (AID 2304);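 also: 0% = vehicle and 100% = reference inhibitor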; conditions: P. falciparum 3D7 crude extract, LDH APAD/NBT absorbance; at 2 µM; stronger effect = higher value
Chain of L-lactate dehydrogenase (Plasmodium falciparum (isolate CDC / Honduras)) (Q27743 whole entry, looked up): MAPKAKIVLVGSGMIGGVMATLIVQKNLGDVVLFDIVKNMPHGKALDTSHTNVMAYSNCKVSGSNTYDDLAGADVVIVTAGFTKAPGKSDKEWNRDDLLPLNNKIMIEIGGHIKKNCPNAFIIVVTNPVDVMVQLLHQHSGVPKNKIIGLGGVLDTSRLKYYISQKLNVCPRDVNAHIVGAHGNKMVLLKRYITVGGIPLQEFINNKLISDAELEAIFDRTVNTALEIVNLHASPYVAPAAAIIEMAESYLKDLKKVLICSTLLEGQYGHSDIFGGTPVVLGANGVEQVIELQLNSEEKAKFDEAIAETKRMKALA

[4] = inhibition of 3D7 malaria parasite growth – strain 3D7 (AID 2306);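 also: 0% = DMSO wells and 100% = chloroquine plus artemisinin control wells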; conditions: P. falciparum 3D7 erythrocytic growth, LDH absorbance, 72 h; at 2 µM; stronger effect = higher value
[5] = target: Calcium-dependent protein kinase 1 (Plasmodium falciparum (isolate 3D7)) (UniProt P62344); assay: PfCDPK1 kinase inhibitors, biochemical, TCAMS library (AID 1159585; cut-off not given, nearly all actives have IC50 up to about 0.98 µM;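 also: inhibitors leave more ATP so luminescence rises with inhibition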); conditions: recombinant PfCDPK1, Kinase-Glo ATP depletion luminescence
Chain of Calcium-dependent protein kinase 1 (Plasmodium falciparum (isolate 3D7)) (P62344 whole entry, looked up): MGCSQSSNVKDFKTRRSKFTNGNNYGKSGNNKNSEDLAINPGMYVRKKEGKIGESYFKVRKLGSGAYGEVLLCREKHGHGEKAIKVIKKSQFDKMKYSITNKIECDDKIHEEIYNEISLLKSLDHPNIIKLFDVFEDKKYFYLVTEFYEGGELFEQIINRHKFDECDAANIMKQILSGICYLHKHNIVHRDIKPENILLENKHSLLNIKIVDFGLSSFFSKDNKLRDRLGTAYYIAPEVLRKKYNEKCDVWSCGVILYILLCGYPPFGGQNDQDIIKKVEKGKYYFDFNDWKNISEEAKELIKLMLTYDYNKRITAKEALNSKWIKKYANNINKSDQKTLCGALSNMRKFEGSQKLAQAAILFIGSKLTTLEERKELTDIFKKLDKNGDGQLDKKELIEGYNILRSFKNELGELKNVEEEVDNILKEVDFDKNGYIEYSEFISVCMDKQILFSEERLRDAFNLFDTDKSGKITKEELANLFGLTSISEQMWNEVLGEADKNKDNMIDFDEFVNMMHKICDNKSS

[6] = target: Plasmodium falciparum protein kinase 6 (PK6, PF3D7_1337100) (UniProt Q8IDW1); assay: PfPK6 kinase inhibitors, biochemical, TCAMS library (AID 1159586); conditions: recombinant PfPK6, Kinase-Glo ATP depletion luminescence
Chain of Plasmodium falciparum protein kinase 6 (PK6, PF3D7_1337100) (Q8IDW1 1-305): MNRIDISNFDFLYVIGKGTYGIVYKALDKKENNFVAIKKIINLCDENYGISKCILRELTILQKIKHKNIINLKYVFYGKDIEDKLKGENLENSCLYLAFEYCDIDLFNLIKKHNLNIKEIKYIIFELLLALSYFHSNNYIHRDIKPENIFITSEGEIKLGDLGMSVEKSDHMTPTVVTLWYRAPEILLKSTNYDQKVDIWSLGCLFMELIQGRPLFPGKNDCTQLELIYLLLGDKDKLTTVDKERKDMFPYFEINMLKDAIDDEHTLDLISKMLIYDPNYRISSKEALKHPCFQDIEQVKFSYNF

[7] = target: Protein kinase 7 (PK7), Plasmodium falciparum 3D7 (PF3D7_0213400) (UniProt Q7YTF7); assay: inhibition of Plasmodium PK7 catalytic activity – biochemical, TCAMS antimalarial set, Kinase-Glo luminescence (AID 1159587); conditions: recombinant PfPK7, Kinase-Glo ATP depletion luminescence
Chain of Protein kinase 7 (PK7), Plasmodium falciparum 3D7 (PF3D7_0213400) (Q7YTF7 1-343): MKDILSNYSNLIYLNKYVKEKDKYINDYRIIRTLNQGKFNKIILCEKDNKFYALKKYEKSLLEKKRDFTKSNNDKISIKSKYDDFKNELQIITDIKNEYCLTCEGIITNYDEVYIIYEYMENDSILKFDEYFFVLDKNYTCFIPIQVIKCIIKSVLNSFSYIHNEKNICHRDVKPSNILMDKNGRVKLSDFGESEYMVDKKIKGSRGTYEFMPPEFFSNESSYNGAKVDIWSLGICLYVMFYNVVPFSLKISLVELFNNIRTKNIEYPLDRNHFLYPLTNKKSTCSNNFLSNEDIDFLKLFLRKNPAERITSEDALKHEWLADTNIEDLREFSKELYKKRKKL

[8] = target: Calcium-dependent protein kinase 4 (Plasmodium falciparum (isolate 3D7)) (UniProt Q8IBS5); assay: PfCDPK4 kinase inhibitors, biochemical, TCAMS library (AID 1159588; cut-off not given, nearly all actives have IC50 up to about 0.91 µM); conditions: recombinant PfCDPK4, Kinase-Glo ATP depletion luminescence
Chain of Calcium-dependent protein kinase 4 (Plasmodium falciparum (isolate 3D7)) (Q8IBS5 whole entry, looked up): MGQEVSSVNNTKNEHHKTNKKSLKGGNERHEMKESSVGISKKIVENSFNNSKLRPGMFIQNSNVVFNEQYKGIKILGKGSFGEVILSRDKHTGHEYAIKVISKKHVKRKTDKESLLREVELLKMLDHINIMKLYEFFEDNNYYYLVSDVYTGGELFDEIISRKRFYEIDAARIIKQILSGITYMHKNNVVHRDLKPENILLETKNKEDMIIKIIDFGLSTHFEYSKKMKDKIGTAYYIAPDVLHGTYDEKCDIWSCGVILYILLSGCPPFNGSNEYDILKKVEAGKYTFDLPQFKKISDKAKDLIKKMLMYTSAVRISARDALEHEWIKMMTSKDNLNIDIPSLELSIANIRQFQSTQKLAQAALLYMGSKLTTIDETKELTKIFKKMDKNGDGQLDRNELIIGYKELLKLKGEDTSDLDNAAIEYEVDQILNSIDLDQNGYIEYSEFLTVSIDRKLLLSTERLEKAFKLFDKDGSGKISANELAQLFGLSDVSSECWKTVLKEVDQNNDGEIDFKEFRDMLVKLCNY

CC(=O)N(Cc1nc(-c2cc(Cl)c(Cl)s2)cs1)c1c(C)cccc1C
inactive: inhibition [2] 5% | inhibition [3] 3% | outcome [5] | outcome [6] | outcome [7] | outcome [8]
active: growth inhibition [1] 95% | growth inhibition [4] 98%

CC(C)CCN1CCCN(Cc2cccc(NC(=O)c3ccc(Cl)c(Cl)c3)c2)CC1
inactive: growth inhibition [1] 13% | inhibition [2] 35% | inhibition [3] -1% | outcome [5] | outcome [6] | outcome [7] | outcome [8]
active: growth inhibition [4] 92%

CNCCNCc1cccc(-c2ccc(-c3nc4c(C)cccc4[nH]3)s2)c1
inactive: growth inhibition [1] 8% | inhibition [2] 10% | inhibition [3] -6% | outcome [5] | outcome [6] | outcome [7] | outcome [8]
active: growth inhibition [4] 92%

c1ccc2[nH]c(-c3ccc(-c4ccc(CN5CCN(c6ccncc6)CC5)cc4)s3)nc2c1
inactive: inhibition [2] 25% | inhibition [3] -5% | outcome [5] | outcome [6] | outcome [7] | outcome [8]
active: growth inhibition [1] 100% | growth inhibition [4] 101%

Cc1cccc2[nH]c(-c3cccc(-c4ccc(NC(=O)CCc5cnc[nH]5)cc4)c3)nc12
active: growth inhibition [1] 92% | growth inhibition [4] 102%
inactive: inhibition [2] 3% | inhibition [3] 6% | outcome [5] | outcome [6] | outcome [7] | outcome [8]

COc1cccc(C2=CC(c3ccccc3)n3ncc(C(=O)Nc4ccc(Cl)cc4)c3N2)c1 (stereo not given)
active: growth inhibition [4] 88%
inactive: growth inhibition [1] 28% | inhibition [2] 7% | inhibition [3] -1% | outcome [5] | outcome [6] | outcome [7] | outcome [8]

O=c1[nH]c2c(cc1CNC1CCCCC1)c(-c1cccc(F)c1)nn2-c1ccccc1
inactive: inhibition [2] 6% | inhibition [3] 7% | outcome [5] | outcome [6] | outcome [7] | outcome [8]
active: growth inhibition [1] 89% | growth inhibition [4] 95%

FC(F)(F)c1ccc2nc(-c3cccc(-c4cccc(CN5CCN(c6ccncc6)CC5)c4)c3)[nH]c2c1
inactive: inhibition [3] 3% | outcome [5] | outcome [6] | outcome [7] | outcome [8]
active: growth inhibition [1] 99% | inhibition [2] 93% | growth inhibition [4] 100%

O=C(NC1CCN(Cc2ccccc2)CC1)c1cc(C(=O)NC2CCN(Cc3ccccc3)CC2)cc(C(=O)NC2CCN(Cc3ccccc3)CC2)c1
inactive: inhibition [2] 13% | inhibition [3] 1% | outcome [5] | outcome [6] | outcome [7] | outcome [8]
active: growth inhibition [1] 100% | growth inhibition [4] 100%

COC(=O)Nc1cc(C(F)(F)F)ccc1N1CCCC(NS(=O)(=O)c2ccc(C(C)(C)C)cc2)C1 (stereo not given)
inactive: inhibition [2] -8% | inhibition [3] -5% | outcome [5] | outcome [6] | outcome [7] | outcome [8]
active: growth inhibition [1] 90% | growth inhibition [4] 97%

Cc1cc(CNCCCCCCCNCc2ccc(-c3ccccc3)cc2)ccc1O
active: growth inhibition [4] 97%
inactive: growth inhibition [1] 6% | inhibition [2] 49% | inhibition [3] -2% | outcome [5] | outcome [6] | outcome [7] | outcome [8]

O=C(CNc1ccc(Cl)c(S(=O)(=O)N2CCCC2)c1)Nc1ccc(Br)cc1F
inactive: inhibition [2] 18% | inhibition [3] 4% | outcome [5] | outcome [6] | outcome [7] | outcome [8]
active: growth inhibition [1] 97% | growth inhibition [4] 99%

O=c1cc(NCCCNCc2cc3ccc(Br)cc3s2)[nH]c2ccccc12
active: growth inhibition [4] 92%
inactive: growth inhibition [1] 8% | inhibition [2] 18% | inhibition [3] -2% | outcome [5] | outcome [6] | outcome [7] | outcome [8]

CSc1nnc2n(Cc3ccccc3)c(=O)c3c(n12)-c1ccccc1CC31CCCCC1
inactive: growth inhibition [1] -6% | inhibition [2] 0% | inhibition [3] 1% | outcome [5] | outcome [6] | outcome [7] | outcome [8]
active: growth inhibition [4] 93%

CCN(CC)CCOC(=O)c1ccc(NC(=O)c2cn(-c3ccccc3)nc2-c2cccs2)cc1
inactive: inhibition [2] 25% | inhibition [3] 3% | outcome [5] | outcome [6] | outcome [7] | outcome [8]
active: growth inhibition [1] 59% | growth inhibition [4] 100%

Cc1cc(C(F)(F)F)cc(-n2ncc(-c3ccc(C(=O)NCc4ccccc4N)cc3)c2N)n1
active: growth inhibition [1] 89% | growth inhibition [4] 99%
inactive: inhibition [2] 10% | inhibition [3] 3% | outcome [5] | outcome [6] | outcome [7] | outcome [8]

O=S(=O)(c1ccc2cc[nH]c2c1)N1CCC[C@@H]1CCN1CCC(c2c[nH]c3cnccc23)CC1
inactive: growth inhibition [1] 0% | inhibition [2] 13% | inhibition [3] 0% | outcome [5] | outcome [6] | outcome [7] | outcome [8]
active: growth inhibition [4] 95%

COc1ccc(-c2nc3c(N)nc(N)nc3nc2C(C)C)cc1
inactive: growth inhibition [1] -4% | inhibition [3] 6% | outcome [5] | outcome [6] | outcome [7] | outcome [8]
active: inhibition [2] 71% | growth inhibition [4] 96%

O=C(/C=C/c1ccc(Cl)c(Cl)c1)NCCCCCN1CCC(c2c[nH]c3cc(O)ccc23)CC1
inactive: growth inhibition [1] 2% | inhibition [2] 32% | inhibition [3] 3% | outcome [5] | outcome [6] | outcome [7] | outcome [8]
active: growth inhibition [4] 101%

c1cncc(NCc2ccc(-c3cc4ccncc4cc3OC3CCNCC3)s2)c1
active: growth inhibition [4] 100%
inactive: growth inhibition [1] 19% | inhibition [2] 4% | inhibition [3] 2% | outcome [5] | outcome [6] | outcome [7] | outcome [8]

COc1cccc(NC(=O)NCCNc2ccnc(Nc3ccc(F)cc3)n2)c1
active: growth inhibition [4] 94%
inactive: growth inhibition [1] 1% | inhibition [2] 18% | inhibition [3] 4% | outcome [5] | outcome [6] | outcome [7] | outcome [8]

Cc1noc(-c2ccc(NC[C@@H](C)NC[C@H](O)c3cccc(Cl)c3)cc2)n1
active: growth inhibition [1] 84% | growth inhibition [4] 97%
inactive: inhibition [2] 11% | inhibition [3] -1% | outcome [5] | outcome [6] | outcome [7] | outcome [8]

O=C(Nc1cccc(F)c1)N(Cc1ccc(-c2ccc(CN3CCNCC3)cc2)cc1)C1CCN(Cc2ccccc2)CC1
active: growth inhibition [1] 53% | growth inhibition [4] 101%
inactive: inhibition [2] 18% | inhibition [3] 0% | outcome [5] | outcome [6] | outcome [7] | outcome [8]

CN(Cc1cccc(C#N)c1)C1CCN(c2cc(NC(=O)c3ccc(F)cc3)ccn2)CC1
inactive: growth inhibition [1] 23% | inhibition [2] 4% | inhibition [3] -1% | outcome [5] | outcome [6] | outcome [7] | outcome [8]
active: growth inhibition [4] 97%

COc1cc(C(=O)N2N=C(c3c(-c4ccccc4)c4cc(Br)ccc4[nH]c3=O)CC2c2cccc([N+](=O)[O-])c2)cc(OC)c1OC (stereo not given)
active: growth inhibition [1] 95% | growth inhibition [4] 93%
inactive: inhibition [2] 1% | inhibition [3] 4% | outcome [5] | outcome [6] | outcome [7] | outcome [8]

Oc1ccc(Nc2nc(NCC3CCCO3)c3ccccc3n2)cc1 (stereo not given)
active: growth inhibition [1] 57% | growth inhibition [4] 103%
inactive: inhibition [2] 7% | inhibition [3] 4% | outcome [5] | outcome [6] | outcome [7] | outcome [8]

CCCNC(=O)c1cncc(-c2cccc(CNC3Cc4ccccc4C3)c2)c1
active: growth inhibition [4] 100%
inactive: growth inhibition [1] 2% | inhibition [2] -2% | inhibition [3] -3% | outcome [5] | outcome [6] | outcome [7] | outcome [8]

CN1CCCN(c2ccnc3cc4c(cc23)N(C(=O)c2ccc(Cl)cc2Cl)CC4)CC1
active: growth inhibition [1] 51% | growth inhibition [4] 100%
inactive: inhibition [2] 6% | inhibition [3] -2% | outcome [5] | outcome [6] | outcome [7] | outcome [8]

Fc1cc(Cl)ccc1Nc1ccnc2cc(-c3ccc(CN4CCOCC4)o3)ccc12
inactive: inhibition [2] 33% | inhibition [3] 0% | outcome [5] | outcome [6] | outcome [7] | outcome [8]
active: growth inhibition [1] 98% | growth inhibition [4] 99%

O=C(/C=C/c1ccc(Cl)c(Cl)c1)NCCCCCN1CCCC(C(=O)Nc2ccc(Cl)c(Cl)c2)C1 (stereo not given)
inactive: growth inhibition [1] 11% | inhibition [3] -1% | outcome [5] | outcome [6] | outcome [7] | outcome [8]
active: inhibition [2] 53% | growth inhibition [4] 100%

Cc1ccc(NC(=O)c2ccc(Cl)c(Cl)c2)cc1-c1ccc(C(=O)Nc2ccncc2)cc1
active: growth inhibition [1] 79% | growth inhibition [4] 99%
inactive: inhibition [2] 39% | inhibition [3] -3% | outcome [5] | outcome [6] | outcome [7] | outcome [8]

COc1ccc2ncc(F)c(CCN3CCC(NCc4cc5c(cn4)OCCS5)CC3)c2c1
inactive: growth inhibition [1] 40% | inhibition [2] 4% | inhibition [3] -6% | outcome [5] | outcome [6] | outcome [7] | outcome [8]
active: growth inhibition [4] 89%

CCCCN1CC[C@@H](CCC(O)c2ccnc3ccc(OCCC(C)C)cc23)[C@@H](CC)C1 (stereo not given in full)
active: growth inhibition [1] 90% | growth inhibition [4] 94%
inactive: inhibition [2] 22% | inhibition [3] 2% | outcome [5] | outcome [6] | outcome [7] | outcome [8]

Cc1cccc2[nH]c(-c3cccc(-c4ccc(NC(=O)C(C)C(=O)NC(C)C)cc4)c3)nc12 (stereo not given)
inactive: growth inhibition [1] 26% | inhibition [2] 13% | inhibition [3] -3% | outcome [5] | outcome [6] | outcome [7] | outcome [8]
active: growth inhibition [4] 85%

O=C(Nc1cc(F)cc(F)c1)N[C@H]1CCN(CCCCCNC(=O)[C@@H]2C[C@H]2c2ccc(Cl)c(Cl)c2)C1
inactive: growth inhibition [1] -4% | inhibition [2] 24% | inhibition [3] -3% | outcome [5] | outcome [6] | outcome [7] | outcome [8]
active: growth inhibition [4] 88%

COc1ccc2[nH]c(C(=O)Nc3ccc4nc(-c5ccccc5)[nH]c4c3)cc2c1
inactive: growth inhibition [1] 23% | inhibition [3] -1% | outcome [5] | outcome [6] | outcome [7] | outcome [8]
active: inhibition [2] 51% | growth inhibition [4] 96%

CS(=O)(=O)c1ccc2nc(-c3cc(-c4cccc(F)c4)cnc3N)[nH]c2c1
active: growth inhibition [1] 71% | growth inhibition [4] 102%
inactive: inhibition [2] 33% | inhibition [3] 4% | outcome [5] | outcome [6] | outcome [7] | outcome [8]

COc1cc(Nc2nccc(N3CCC(NC(=O)Nc4cc(C)ccc4C)C3)n2)cc(OC)c1OC (stereo not given)
active: growth inhibition [1] 52% | growth inhibition [4] 91%
inactive: inhibition [2] 13% | inhibition [3] 4% | outcome [5] | outcome [6] | outcome [7] | outcome [8]

O=C(NCC1CCC(CNCCc2ccccc2)CC1)Nc1ccc(Cl)c(Cl)c1 (stereo not given)
active: growth inhibition [4] 96%
inactive: growth inhibition [1] -3% | inhibition [2] 24% | inhibition [3] -1% | outcome [5] | outcome [6] | outcome [7] | outcome [8]

O=C(Nc1ccc(C(F)(F)F)cc1)NC1CCN(c2ccnc3ccccc23)C1 (stereo not given)
active: growth inhibition [1] 89% | growth inhibition [4] 102%
inactive: inhibition [2] 13% | inhibition [3] 0% | outcome [5] | outcome [6] | outcome [7] | outcome [8]
